# Test results reported in PubChem BioAssay (NCATS).
# Results filed as inconclusive are left out. Entries that show only a call come without a potency. A number with no mark means an inactive call. The source made the active and inactive calls. Calls come from the whole dose curve; as a rule, active = well fitted curve in the direction sought with a large enough effect; inconclusive = small, poorly fitted or top-dose-only effect, or another doubt; inactive = no such curve, though single readings can be large; an effect the other way counts as inactive or inconclusive.
# Tests used:
# [1] = target: Aldehyde dehydrogenase, mitochondrial (Homo sapiens) (UniProt P05091); test: qHTS for Inhibitors of the Aldehyde Dehydrogenase Family (ALDH2) Primary screen (AID 2061308); settings: ALDH2 enzyme inhibition qHTS, 1536-well; series mostly up to 56 µM; note: nearly all actives have a fitted effect of over 55% in size
# [2] = target: Retinaldehyde dehydrogenase 3 (Homo sapiens) (UniProt P47895); test: qHTS for Inhibitors of the Aldehyde Dehydrogenase Family (ALDH1A3) Primary screen (AID 2061315); settings: ALDH inhibition qHTS; series mostly up to 56 µM
SMILES,Potency [1],Potency [2],"activity change, negative = inhibition [1]","activity change, negative = inhibition [2]"
C=CCNc1oc(-c2ccc(-c3ccccc3)cc2)nc1C#N,inactive,inactive,–,–
CC(=O)C1=C(O)C2c3c[nH]c4cccc(c34)CC2C(C)(C)N(C)C1=O (stereo not drawn),inactive,inactive,–,–
Fc1cnc(-c2ccccc2C(F)F)nc1NCc1ccc(-n2ccnn2)cc1,inactive,inactive,–,–
O=C(Nc1ccc2c(c1)OCCO2)Nc1nnc(-c2ccncc2)s1,inactive,inactive,–,–
O=C1CCc2cc(S(=O)(=O)Nc3cccc(F)c3)ccc2N1,inactive,inactive,–,–
Cc1nc(NCc2ccccc2)c2nc(-c3ccccc3)n(CCCN(C)C)c2n1,inactive,inactive,–,–
COC(=O)Nc1sc2c(c1-c1nc3ccccc3s1)CCNC2,inactive,inactive,–,–
Cc1ccc(NS(=O)(=O)c2cc3c(cc2NCC(C)(C)O)NC(=O)CC3)cc1C,inactive,inactive,–,–
Cn1c2cc(C#N)sc2c2cnn(Cc3ccc(F)cc3)c(=O)c21,inactive,inactive,–,–
O=C(Nc1ccc(Cl)nc1)Nc1nnc(-c2ccncc2)s1,inactive,inactive,–,–
CC(C)c1ccccc1SC1=NS(=O)(=O)c2ccccc21,inactive,inactive,–,–
O=C(O)c1ccc(O)c2ncc(N3CCCCC3CCc3ccccn3)cc12 (stereo not drawn),inactive,inactive,–,–
O=C(O)C[C@H]1CCC(=O)[C@@H]1C/C=C\CCO,inactive,inactive,–,–
CC(=O)Nc1sc2c(c1-c1cncnc1)CCNC2,inactive,inactive,–,–
CC(C)c1ccccc1-c1ncc(N)c(NCc2ccc(-c3cccnc3)cc2)n1,inactive,inactive,–,–
Cc1sc(NC(=O)Cc2ccc3c(c2)OCO3)nc1-c1ccc2c(c1)CCN2C(=O)c1ccccc1Cl,inactive,inactive,–,–
COc1cccc(CNc2ccc(S(=O)(=O)Nc3ncc(C)s3)cc2)c1O,inactive,inactive,–,–
O=C1C(F)N([S+](=O)([O-])c2ccc3c(c2)OCCO3)CCN1[S+](=O)([O-])c1c(F)cccc1F (stereo not drawn),inactive,inactive,–,–
O=C1Nc2cccc(Cl)c2/C1=C\c1cc(Cl)c(O)c(Cl)c1,inactive,inactive,–,–
O=C(NNC(=O)c1nc2ccccc2[nH]1)OCc1ccccc1,inactive,inactive,–,–
CC#CC(=O)Nc1ccc2ncnc(Nc3cccc(Br)c3)c2c1,inactive,inactive,–,–

SMILES,Potency [1],Potency [2],"activity change, negative = inhibition [1]","activity change, negative = inhibition [2]"
N#Cc1nc(NCC(F)F)c2ncn(-c3cc(F)cc(F)c3)c2n1,inactive,inactive,–,–
Cc1ccc(OCCn2c(CCNC(=O)CCN3CCCCC3)nc3ccccc32)cc1,inactive,inactive,–,–
C=CC(=O)Nc1cc(Nc2ncc(Cl)c(-c3c[nH]c4ccccc34)n2)c(OC)cc1N(C)CCN(C)C,inactive,inactive,–,–
O=C1CCc2cc(S(=O)(=O)Nc3ccc(Cl)cc3)ccc2N1,inactive,inactive,–,–
CC1(C)CC[C@]2(C(=O)O)CC[C@]3(C)C(=CCC4[C@@]5(C)CC[C@H](O[C@@H]6O[C@H](C(=O)O)[C@@H](O)[C@H](O[C@@H]7O[C@H](CO)[C@H](O)[C@H](O)[C@H]7O)[C@H]6O[C@@H]6O[C@H](CO)[C@@H](O)[C@H](O)[C@H]6O)C(C)(C)C5CC[C@]43C)[C@@H]2C1 (stereo partly drawn),–,–,-3.97% [at 11.2 µM],11.9% [at 11.2 µM]
CCOC(=O)C1CCN(C(=O)C(C)(C)NC(=O)Nc2ccc(F)c(F)c2)CC1,inactive,inactive,–,–
COc1ccc(NC(=O)c2cccnc2C)cc1S(=O)(=O)Nc1ccc(Br)cc1,inactive,inactive,–,–
c1nc(NCCc2cnc[nH]2)c2cc(-c3ccoc3)ccc2n1,inactive,inactive,–,–
O=C(Nc1ncc(Cc2ccc(C(F)(F)F)cc2)s1)c1cccc(-c2ccccc2)c1,inactive,inactive,–,–
CC(C)(C)OC(=O)Cc1nnc(C(C(=O)OCc2ccccc2)c2ccccc2)o1 (stereo not drawn),inactive,inactive,–,–
Cc1ccc(-c2cc(C(=O)Nc3ccc(S(=O)(=O)NCc4nccs4)cc3)c3ccccc3n2)cc1C,inactive,inactive,–,–
Cc1cc(C)nc(NC(=S)N2CCN(c3ncccc3C#N)CC2)c1,inactive,inactive,–,–
COc1cc(F)c(S(=O)(=O)N2CCCN(S(=O)(=O)c3ccc4c(c3)OCCO4)CC2)c(F)c1,inactive,inactive,–,–
CCC(C)C(=O)OC1C(C)C2(O)C(C=C(CO)CC3(O)C(=O)C(C)=CC32)C2C(C)(C)C12OC(=O)C(C)C (stereo not drawn),inactive,inactive,–,–
Cc1ccc(CN(C)c2ncnc3ccc(-c4ccc(C(=O)O)o4)cc23)o1,inactive,inactive,–,–
O=[S+]([O-])(Nc1nccs1)c1ccc(NCc2cc(Cl)cc(Br)c2O)cc1,inactive,inactive,–,–
Cc1ccc(S(=O)(=O)Nc2cnccc2C(=O)Nc2nc3ccccc3s2)cc1,inactive,inactive,–,–
COc1ccc(CN(Cc2ccccc2)C(=O)c2ccc(OC)cc2O)cc1,inactive,inactive,–,–
O=C(Nc1ccc(Oc2ccccc2)cc1)Nc1nnc(-c2ccncc2)s1,inactive,inactive,–,–
Cc1cc(C)nc(NC(=S)N2CCN(c3cc(Cl)c(Cl)c(Cl)c3)CC2)c1,inactive,inactive,–,–
O=c1[nH]c(CCl)nc2sc3c(c12)CCCC3,inactive,inactive,–,–

SMILES,Potency [1],Potency [2],"activity change, negative = inhibition [1]","activity change, negative = inhibition [2]"
NC[C@@H](O)c1ccc(O)c(O)c1,inactive,inactive,–,–
N#Cc1nc(Nc2cccc3ccccc23)nc(NC2CCCC2)n1,inactive,inactive,–,–
C/C=C(\C)C(=O)OC1C[C@@]2(COC(C)=O)O[C@H]2/C=C\[C@@]2(C)O[C@@H]2[C@H]2OC(=O)C(COC(C)=O)=C12 (stereo partly drawn),inactive,inactive,–,–
COc1cc(O)c(C(CC(=O)N2CCCC(C(F)(F)F)C2)c2ccc3c(c2)OCO3)c(OC)c1 (stereo not drawn),inactive,inactive,–,–
S=C(NCCCc1cnc[nH]1)NCCCN(Cc1ccc(Cl)cc1)c1ccc(Br)cn1,inactive,inactive,–,–
CC1=C(C(=O)Nc2ccccc2)C(c2ccccc2Cl)N=C(Nc2nc3ccccc3o2)N1 (stereo not drawn),inactive,inactive,–,–
CC(=O)c1ccc(N2CCN(S(=O)(=O)c3ccc4c(c3)CC(=O)N4)CC2)cc1,inactive,inactive,–,–
O=C(OCC#CCSc1nnc(-c2ccc3ccccc3c2)o1)c1ccc(F)c(F)c1,inactive,inactive,–,–
COc1ccc(C2=Nn3c(nnc3-c3ccccc3Cl)SC2)cc1OC1CCOC1 (stereo not drawn),inactive,inactive,–,–
COc1cc(OC)c(C(CC(=O)N2CC(C)CC(C)C2)c2ccc3c(c2)OCO3)c(OCC(N)=O)c1 (stereo not drawn),inactive,inactive,–,–
Cc1csc(CNc2ncnc3ccc(-c4ccco4)cc23)c1,inactive,inactive,–,–
CC(=O)Nc1sc2c(c1C(=O)O)CCNC2,inactive,inactive,–,–
O=C(CCc1ccccc1)Nc1ccc(S(=O)(=O)Nc2nccs2)cc1,inactive,inactive,–,–
CCC1CCCN(C(=O)CC(c2ccc3c(c2)OCO3)c2c(O)cc(OC)cc2OC)C1 (stereo not drawn),inactive,inactive,–,–
CCCCNc1nc(C)nc2c1nc(-c1ccccc1)n2CC1CCN(C)CC1,inactive,inactive,–,–
O=C(NCCc1nc2ccccc2[nH]1)C1CCCCC1,inactive,inactive,–,–
O=C(Nc1ccc(-c2cccnc2)nc1)c1cccs1,inactive,inactive,–,–
Cc1ccc(NS(=O)(=O)c2ccccc2C(=O)Nc2nc(-c3ccccc3)cs2)cc1,inactive,inactive,–,–
Cc1cc(NC(=O)Nc2nnc(-c3cccnc3)s2)ccc1F,inactive,inactive,–,–
COc1ccc(CN(Cc2ccccc2)C(=O)c2ccccc2O)cc1COc1ccc(NC(C)=O)cc1,inactive,inactive,–,–
CC1OC2OC3C(OCC(O)C3O)OC(=O)C34CCC(C)(C)CC3C3=CCC5C6(C)CC(O)C(OC7OC(CO)C(O)C(O)C7OC7OCC(OC(=O)CC(C)(O)CC(=O)OC1C(OC1OCC(O)C(O)C1O)C2O)C(O)C7O)C(C)(CO)C6CCC5(C)C3(C)CC4O (stereo not drawn),inactive,inactive,–,–

SMILES,Potency [1],Potency [2],"activity change, negative = inhibition [1]","activity change, negative = inhibition [2]"
Cc1ccnc(NC(=S)N2CCN(c3cccc(C(F)(F)F)c3)C2)c1,inactive,inactive,–,–
O=S(=O)(c1ccc2c(c1)OCCO2)N1CCN(S(=O)(=O)c2c(Cl)cc(C(F)(F)F)cc2Cl)CC1,inactive,inactive,–,–
N#CN1CCC(NS(=O)(=O)c2cccc(F)c2)C1 (stereo not drawn),inactive,inactive,–,–
CCNc1ncnc2ccc(-c3ccc4c(c3)OCO4)cc12,inactive,inactive,–,–
Cc1cc2c(s1)c1cnn(Cc3ccc(Cl)cc3)c(=O)c1n2C,inactive,inactive,–,–
CC1=C(C(=O)Nc2ccc(C)cc2)C(c2ccccc2Br)N=C(Nc2nc3ccccc3o2)N1 (stereo not drawn),inactive,inactive,–,–
Cc1ccc(S(=O)(=O)Nc2cnccc2C(=O)Nc2cccc3ccccc23)cc1,inactive,inactive,–,–
Cc1cnc(-c2ccccc2C(C)C)nc1NCc1ccc(-c2ccc(F)nc2)cc1,inactive,inactive,–,–
N#Cc1ccc(N[S+](=O)([O-])c2ccc(Nc3nc(-c4ccccc4)cs3)cc2)cc1,inactive,inactive,–,–
FC(F)(F)c1cccc(N2CCN(C(=S)Nc3nccc4ccccc34)CC2)c1,inactive,inactive,–,–
COc1ccc(-c2csc3ncnc(Sc4nnnn4C)c23)cc1,inactive,inactive,–,–
O=S(=O)(c1cccc2ccccc12)n1ccc2ccc(N3CCN4CCCC4C3)cc21 (stereo not drawn),inactive,inactive,–,–
CC(C)(C)CNc1ncnc2ccc(-c3ccc(C(=O)O)o3)cc12,inactive,inactive,–,–
Oc1cc(-c2ccncc2)cc2cccnc12,inactive,inactive,–,–
Cc1cc(C)nc(NC(=S)N2CCN(c3ccncc3)CC2)c1,inactive,inactive,–,–
O=C(O)c1ccccc1-c1noc(-c2ccccc2F)n1,inactive,inactive,–,–
Cc1ccnc(NC(=S)NCCN(C)c2cccc(C(F)(F)F)c2)c1,inactive,inactive,–,–
CCCc1cc(=O)c2ccccc2n1C,inactive,inactive,–,–
CC(=O)c1ccc(N2CCN(S(=O)(=O)c3ccc4c(c3)CCC(=O)N4)CC2)cc1,inactive,inactive,–,–
CCCn1c(C)nc2c(NC3CCN(Cc4ccccc4)CC3)nc(C)nc21,inactive,inactive,–,–
CC(C)Cc1ccc(-c2ccc(=O)n(CC(=O)NCCc3ccccc3)n2)cc1,inactive,inactive,–,–
